# Source: PubChem BioAssay (NCATS)
# Records with an inconclusive call do not appear. Entries that show only a call come without a potency. Activity calls are given as the source filed them. Unless noted, calls follow the shape of the dose curve; as a rule, active = well fitted curve in the direction sought with a large enough effect; inconclusive = small, poorly fitted or top-dose-only effect, or another doubt; inactive = no such curve, though single readings can be large; an effect the other way counts as inactive or inconclusive.
# Tests used:
# [1] = biological target: Luciferin 4-monooxygenase (Photinus pyralis) (UniProt P08659); assay: Biochemical firefly luciferase enzyme assay for NPC (AID 624030);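 also: purified P. pyralis luciferase at 10 nM with luciferin and ATP substrate; nearly all actives have a fitted effect of over 70% in size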
# Procedure, shortened: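 Direct inhibition of firefly luciferase enzyme (10 nM final, 50 mM Tris Acetate) assessed by luminescence within 5 minutes. Percent activity scaled between DMSO and PTC124 positive control, with concentration-effect curves classified by fit quality and response.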
# [2] = S16 Schwann cell viability assay (CellTiter-Glo assay) (AID 624031);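 also: native untransfected S16 rat Schwann cells; nearly all actives have a fitted effect of over 70% in size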
# Procedure, shortened: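 Counter-screen for cytotoxicity: parental S16 rat Schwann cells lacking the PMP22 reporters, treated 24 h with compound, viability from cellular ATP by CellTiter-Glo luminescence, normalized to DMSO (0%) and no-cell wells.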
# [3] = biological target: Voltage-gated inwardly rectifying potassium channel KCNH2 (Homo sapiens) (UniProt Q12809); assay: qHTS Assay for Small Molecule Inhibitors of the Human hERG Channel Activity (AID 588834);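 also: lower thallium flux fluorescence means stronger hERG block; nearly all actives have a fitted effect of over 50% in size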; also: potency is read from the fitted curve at half-maximal effect
# Procedure, shortened: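 Thallium-flux (FluxOR) read-out on FDSS: fluorescence read 10 s before and 2 min after stimulation buffer. hERG-BacMam-transduced U2OS cells, compound exposure about 10 min. AC50 by standard Hill equation.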
# [4] = qHTS Assay for Identification of Small Molecule Agonists for NFkB Signaling Pathway. (AID 624478);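 also: compounds tested together with TNF alpha at its EC50 of 10 pM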
# Procedure, shortened: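 Assay medium contained 0.5% FBS and 10 mM HEPES pH 7.3. Compounds were added together with TNF alpha (10 pM final), incubated 5 h at 37 C, and the beta-lactamase signal was measured fluorometrically.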
# [5] = qHTS Assay for Identification of Small Molecule Antagonists for NFkB Signaling Pathway. (AID 624479; calls by dose curve;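 also: pathway stimulated with TNF alpha; potency is read from the fitted curve at half-maximal effect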)
# [6] = Cell Proliferation Assay against the TMD8 Cell Line (AID 651645); settings: TMD8 DLBCL cell line proliferation/viability; at 46.1 µM (top of the series);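 also: cells exposed to compound for 48 h before reading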
# Procedure, shortened: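 Luminescent ATP read-out (CellTiter-Glo, 15 min RT) after 48 h compound exposure of log-growing TMD8 cells at 37C; percent activity scaled between DMSO as 100% and 9.2 uM bortezomib final as 0%.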
# [7] = Cell Proliferation Assay against the HBL1 Cell Line (AID 651646); settings: HBL1 DLBCL cells; at 46.1 µM (top of the series);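 also: cells exposed to compound for 48 h before reading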
# Procedure, shortened: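 CellTiter-Glo luminescence after 48 h compound exposure at 37C gives percent activity, with DMSO as 100% and 9.2 uM bortezomib final as 0%. Cells: 500 log-phase HBL1 per well, RPMI plus 5% FBS.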
# [8] = Cell Proliferation Assay against the TMD8 Cell Line (Caspase readout at 16 hrs) (AID 651712); also: potency is read from the fitted curve at half-maximal effect
# Procedure, shortened: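 Caspase-Glo luminescence measured apoptosis after a 16 h, 37 C compound exposure of TMD8 cells (500 cells/well, 5% FBS RPMI). DMSO set 0% and bortezomib at 9.2 uM final set 100% activity.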
# [9] = Cell Proliferation Assay against the TMD8 Cell Line (Caspase readout at 8 hrs) (AID 651713)
# Procedure, shortened: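 Luminescent caspase 3/7 assay; TMD8 cells, 8 h treatment at 37C, 5% CO2. Normalisation: DMSO 0%, 9.2 uM bortezomib 100%.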
# [10] = S16 Schwann cell PMP22 intronic element firefly luciferase assay (AID 624032); also: nearly all actives have a fitted effect of over 30% in size; also: potency is read from the fitted curve at half-maximal effect
# Procedure, shortened: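 Luciferase reporter of PMP22 intronic-element expression in stably transfected S16 rat Schwann cells, read by ONE-Glo luminescence after 24 h compound exposure at 37 C. Activity scaled between DMSO (0%) and positive-control PTC124; concentration-effect curves quality-classified.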
# [11] = S16 Schwann cell PMP22 intronic element beta-lactamase assay (AID 624044; calls by dose curve; also: nearly all actives have a fitted effect of over 15% in size; also: potency is read from the fitted curve at half-maximal effect)
# Procedure, shortened: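 Beta-lactamase reporter under a PMP22 intronic regulatory element in stable S16 rat Schwann cells; 24 h compound exposure. 460 nm blue signal normalized between DMSO (0%) and potassium clavulanate, with 535 nm FRET tracking viability; curves classed by r2 and response.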
# [12] = Cytotoxicity counterscreen for NFkB agonists and antagonists (AID 624476);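 also: potency is read from the fitted curve at half-maximal effect; cells exposed to compound for 48 hours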
# [13] = biological target: Thyroid hormone receptor beta (Homo sapiens) (UniProt P10828); assay: qHTS assay for small molecule antagonists of thyroid hormone receptor beta signaling (AID 588547; active = well fitted inhibition curve with a large enough effect in the signal ratio, with a control signal flat, not every such curve was filed as active; the % refers to the signal ratio;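 also: cells stimulated with 0.4 nM T3 agonist during compound exposure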); settings: TR-UAS-bla HEK293, beta-lactamase ratio, antagonist mode, 18 h
# Procedure, shortened: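 Inhibition of T3-driven (0.4nM final) beta-lactamase reporter activity was measured over 0.59 nM to 92 uM compound after 18 h at 37 C. The cells were GripTite HEK293 TR-UAS-bla in charcoal/dextran-stripped serum, with CCF4 ratio read-out and IC50 from Hill fits.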
# [14] = qHTS assay for small molecule agonists of the antioxidant response element (ARE) signaling pathway (AID 651741; active = well fitted activation curve with a large enough effect in the signal ratio; the % refers to the signal ratio; also: potency is read from the fitted curve at half-maximal effect); settings: HepG2 ARE-bla reporter, beta-lactamase FRET ratio, 16 h
# Procedure, shortened: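 Agonist activity is measured as ARE-driven beta-lactamase expression in a stable HepG2 reporter line, using 16 h compound treatment at 37 C and a FRET substrate fluorescence readout after 2 h.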
# [15] = qHTS assay for small molecule activators of the p53 signaling pathway (AID 651743; active = well fitted activation curve with a large enough effect in the signal ratio, not every such curve was filed as active; the % refers to the signal ratio); settings: HCT-116 p53RE-bla, beta-lactamase FRET ratio, 16 h; stronger effect = higher value
# Procedure, shortened: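 A beta-lactamase reporter under p53 response element control, stably carried by HCT-116 cells, reported pathway activation. Test compounds were applied for 16 hours at 37 C, and fluorescence was measured 2 hours after adding the B/G FRET substrate.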
# Sequence of Voltage-gated inwardly rectifying potassium channel KCNH2 (Homo sapiens) (Q12809 whole entry, looked up): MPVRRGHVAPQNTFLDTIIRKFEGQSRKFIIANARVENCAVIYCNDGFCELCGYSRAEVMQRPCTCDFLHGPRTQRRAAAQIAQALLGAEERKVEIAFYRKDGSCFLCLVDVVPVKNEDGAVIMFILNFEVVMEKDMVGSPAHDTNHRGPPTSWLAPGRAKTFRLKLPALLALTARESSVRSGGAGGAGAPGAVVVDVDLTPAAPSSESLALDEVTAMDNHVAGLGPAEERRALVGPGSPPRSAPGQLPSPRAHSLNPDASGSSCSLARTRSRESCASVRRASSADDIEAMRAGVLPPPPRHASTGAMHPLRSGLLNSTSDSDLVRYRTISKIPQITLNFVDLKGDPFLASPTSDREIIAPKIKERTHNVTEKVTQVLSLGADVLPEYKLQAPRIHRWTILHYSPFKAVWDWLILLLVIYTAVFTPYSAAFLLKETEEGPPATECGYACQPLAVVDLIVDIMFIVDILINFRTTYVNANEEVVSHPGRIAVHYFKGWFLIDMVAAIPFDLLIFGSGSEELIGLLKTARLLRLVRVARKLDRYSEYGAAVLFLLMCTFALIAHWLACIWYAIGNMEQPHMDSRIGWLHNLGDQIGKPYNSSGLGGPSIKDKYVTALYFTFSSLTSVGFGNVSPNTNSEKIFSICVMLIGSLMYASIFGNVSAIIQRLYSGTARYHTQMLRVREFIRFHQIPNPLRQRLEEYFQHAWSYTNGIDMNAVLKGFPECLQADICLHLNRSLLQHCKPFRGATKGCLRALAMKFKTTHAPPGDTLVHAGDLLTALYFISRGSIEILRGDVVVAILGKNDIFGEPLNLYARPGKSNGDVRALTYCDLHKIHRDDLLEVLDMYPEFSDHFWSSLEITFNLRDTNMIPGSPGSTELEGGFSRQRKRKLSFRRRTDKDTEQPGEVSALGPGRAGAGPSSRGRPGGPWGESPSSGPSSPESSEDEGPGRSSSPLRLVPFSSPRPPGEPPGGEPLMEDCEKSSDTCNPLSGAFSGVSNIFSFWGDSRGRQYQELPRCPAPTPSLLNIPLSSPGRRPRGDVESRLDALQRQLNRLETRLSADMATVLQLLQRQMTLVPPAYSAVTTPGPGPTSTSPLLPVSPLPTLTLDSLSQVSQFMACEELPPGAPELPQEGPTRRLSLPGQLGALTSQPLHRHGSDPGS
# Sequence of Luciferin 4-monooxygenase (Photinus pyralis) (P08659 whole entry, looked up): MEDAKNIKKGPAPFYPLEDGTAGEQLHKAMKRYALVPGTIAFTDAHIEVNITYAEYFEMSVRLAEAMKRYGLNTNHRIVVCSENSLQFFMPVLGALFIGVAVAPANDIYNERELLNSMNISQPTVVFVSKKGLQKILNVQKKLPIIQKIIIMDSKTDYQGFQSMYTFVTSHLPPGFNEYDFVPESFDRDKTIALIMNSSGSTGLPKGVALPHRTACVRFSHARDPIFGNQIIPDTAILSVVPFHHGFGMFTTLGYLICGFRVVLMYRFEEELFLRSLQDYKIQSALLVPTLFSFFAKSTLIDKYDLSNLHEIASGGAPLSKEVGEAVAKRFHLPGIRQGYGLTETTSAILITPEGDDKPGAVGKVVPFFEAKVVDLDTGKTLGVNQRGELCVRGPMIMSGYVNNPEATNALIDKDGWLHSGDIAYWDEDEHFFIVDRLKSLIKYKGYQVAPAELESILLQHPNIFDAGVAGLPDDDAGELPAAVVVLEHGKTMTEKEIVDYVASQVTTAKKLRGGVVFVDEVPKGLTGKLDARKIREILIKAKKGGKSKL
# Sequence of Thyroid hormone receptor beta (Homo sapiens) (P10828 whole entry, looked up): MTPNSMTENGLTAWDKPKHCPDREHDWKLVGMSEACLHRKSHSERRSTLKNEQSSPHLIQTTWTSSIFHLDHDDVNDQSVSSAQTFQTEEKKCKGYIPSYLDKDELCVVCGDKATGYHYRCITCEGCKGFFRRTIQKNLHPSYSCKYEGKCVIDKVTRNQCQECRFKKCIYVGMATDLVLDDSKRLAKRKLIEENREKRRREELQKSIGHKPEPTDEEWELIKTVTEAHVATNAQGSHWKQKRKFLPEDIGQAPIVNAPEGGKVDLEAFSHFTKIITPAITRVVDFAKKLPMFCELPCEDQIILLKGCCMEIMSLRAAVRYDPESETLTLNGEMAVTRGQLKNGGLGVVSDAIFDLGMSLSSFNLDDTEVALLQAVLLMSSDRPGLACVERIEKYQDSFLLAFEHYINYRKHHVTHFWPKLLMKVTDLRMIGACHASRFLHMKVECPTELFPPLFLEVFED
structure (smiles),measurement,setting,value
CC[C@H]1CN2CCc3cc(OC)c(OC)cc3[C@H]2C[C@@H]1C[C@@H]1NCCc2cc(OC)c(OC)cc21,Potency,[1],inactive
same,outcome,[2],inactive
Cc1nc2ccc(CN(C)c3ccc(C(=O)N[C@@H](CCC(=O)O)C(=O)O)s3)cc2c(=O)[nH]1,Potency,[3],inactive
same,Potency,[1],inactive
CC(=O)SC[C@@H](C)C(=O)N1CCC[C@H]1C(=O)N[C@@H](Cc1ccccc1)C(=O)O,Potency,[1],inactive
same,outcome,[4],inactive
same,Potency,[5],8.41 µM (active)
same,viability (% of control),[6],104%
same,"viability, percent of control",[7],97.5%
same,Potency,[8],inactive
same,Potency,[9],inactive
C[C@H]1C[C@@H]2[C@@H]([C@@H](O)C[C@@]3(C)[C@H]2CC[C@]3(O)C(=O)CO)[C@@]2(C)C=CC(=O)C=C12,Potency,[3],inactive
same,Potency,[1],inactive
same,outcome,[2],inactive
same,Potency,[10],inactive
same,Potency,[11],inactive
COC(=O)C1=C(C)NC(C)=C(C(=O)OCCN2CCN(C(c3ccccc3)c3ccccc3)CC2)C1c1cccc([N+](=O)[O-])c1 (configuration not stated),Potency,[3],3.98 µM (active)
same,Potency,[1],inactive
CC1(C)OC2=C(C(=O)c3ccccc3C2=O)[C@H](NCc2ccccc2)[C@H]1O,Potency,[12],5.26 µM (active)
same,outcome,[4],inactive
same,Potency,[5],3.75 µM (active)
same,viability (% of control),[6],5.62%
same,"viability, percent of control",[7],6.45%
same,Potency,[8],inactive
CC1(C)O[C@@H]2C[C@@H]3[C@H]4C[C@@H](F)C5=CC(=O)C=C[C@]5(C)[C@@]4(F)[C@@H](O)C[C@]3(C)[C@]2(C(=O)CO)O1,Potency,[1],inactive
same,outcome,[2],inactive
same,Potency,[10],inactive
same,Potency,[11],inactive
CCC1=C[C@@H]2CN(C1)Cc1c([nH]c3ccccc13)[C@@](C(=O)OC)(c1cc3c(cc1OC)N(C)[C@@H]1[C@@](O)(C(=O)OC)[C@H](OC(C)=O)[C@]4(CC)C=CCN5CC[C@]31[C@@H]54)C2,Potency,[1],inactive
same,outcome,[2],inactive
same,Potency,[10],0.907 µM (active)
Nc1ccc(S(=O)(=O)Nc2ncccn2)cc1,Potency,[3],inactive
same,outcome,[2],inactive
same,Potency,[10],6.91 µM (active)
same,Potency,[11],inactive
COc1c(N2C[C@@H]3CCCN[C@H]3C2)c(F)cc2c(=O)c(C(=O)O)cn(C3CC3)c12,Potency,[3],inactive
same,Potency,[1],inactive
same,outcome,[2],inactive
same,Potency,[10],inactive
CCN1CCN(Cc2ccc(-c3cc4c(N[C@H](C)c5ccccc5)ncnc4[nH]3)cc2)CC1,Potency,[12],33.2 µM (active)
same,outcome,[4],inactive
same,Potency,[5],16.8 µM (active)
same,viability (% of control),[6],1.56%
same,"viability, percent of control",[7],1.9%
same,Potency,[8],16.6 µM (active)
Cc1ccc(-c2ncn(-c3ccc(Nc4nccc(-c5cccc(N6CCOCC6)c5)n4)cc3)n2)cn1,Potency,[12],0.935 µM (active)
same,outcome,[4],inactive
same,Potency,[5],0.237 µM (active)
same,viability (% of control),[6],0.9%
same,"viability, percent of control",[7],0.21%
same,Potency,[8],0.0105 µM (active)
COC(=O)[C@]12CCC(C)(C)C[C@@H]1[C@@H]1C(=O)C=C3[C@@]4(C)C=C(C#N)C(=O)C(C)(C)[C@@H]4CC[C@@]3(C)[C@]1(C)CC2,Potency,[12],1.32 µM (active)
same,outcome,[4],inactive
same,Potency,[5],0.595 µM (active)
Nc1ccn([C@@H]2O[C@H](CO)[C@H](O)C2(F)F)c(=O)n1,Potency,[3],inactive
same,Potency,[1],inactive
same,Potency,[10],inactive
same,Potency,[11],0.562 µM (active)
COc1ccc(CC2c3cc(OC)c(OC)cc3CC[N+]2(C)CCC(=O)OCCCCCOC(=O)CC[N+]2(C)CCc3cc(OC)c(OC)cc3C2Cc2ccc(OC)c(OC)c2)cc1OC (configuration not stated),Potency,[3],inactive
O=C(O)CCCc1c[nH]c2ccccc12,activity change % (negative = inhibition),[13],3.26% (inactive)
same,Potency,[14],61.1 µM (active)
same,activation,[15],-6.63% (inactive)
CN1c2cc(O)c(N=NC(N)=O)cc2CC1S(=O)(=O)O (configuration not stated),Potency,[3],inactive
same,Potency,[1],inactive
same,outcome,[2],inactive
same,Potency,[10],inactive
same,Potency,[11],inactive
